Our source for the IC50 values is PubChem BioAssay AID686965 (The Scripps Research Institute Molecular Screening Center, 2013).

A number with no mark means an inactive call. The rule behind the calls is not given here.

The nature of the experiment: GFP fluorescence inhibitors and quenchers, late-stage follow-up, artefact control for Rin1-Abl interaction inhibitor project, biochemical, dose response, round 2 (AID 686965). As to conditions: GFP fluorescence quenching/inhibition counterscreen. (The purpose of a counterscreen is to sort out artefacts and off-target activity.)
A word on the IC50: it is the concentration needed to halve the response being measured. As for `COc1cc(OCc2ccc(F)cc2)ccn1`, the IC50 is over 67.5 µM. As to `COc1ccc(COc2ccn(C)c(=O)c2)cc1`, the IC50 is over 67.5 µM. With `Nc1cc(OCc2ccccc2)ccn1` the figure was over 67.5 µM; with `COc1ccc(COc2cc[nH]c(=O)c2)cc1`, over 67.5 µM. Consider `COc1ccc(COc2ccnc(OC)c2)cc1`, for which the IC50 is over 67.5 µM. As to `Cn1ccc(OCc2ccc(F)cc2)cc1=O`, the IC50 was over 67.5 µM. As to `Cn1ccc(OCc2ccccc2)cc1=O`, the IC50 is over 67.5 µM. For `COc1cc(OCc2ccccc2)ccn1`, the IC50 was over 67.5 µM. With `O=c1cc(OCc2ccccc2)cc[nH]1` the figure was over 67.5 µM; with `O=c1cc(OCc2ccc(F)cc2)cc[nH]1`, over 67.5 µM.
